# About 7,900 targets were measured; listed, in parts, are those with a hit and a random draw of the rest. About 0.6% of all pairs of compound and target were hits. Unmarked numbers belong to inactive results.
# Experiments:
# Assay in all cases: log2 fold change, soluble protein after heating vs DMSO (PISA); higher = thermal stabilisation; K562 cells, 10 uM, 30 min; active = over 0.2 and 3.5 SD of the protein, either way, in both replicates (recomputed)
# crizotinib = compound: C[C@@H](Oc1cc(-c2cnn(C3CCNCC3)c2)cnc1N)c1c(Cl)ccc(F)c1Cl [crizotinib]
# Outline: (§1)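 K562 cells at 2×10^6 cells/mL were given 10 μM compound for 30 min. Aliquots then went through 3 min of heating across 48°C-58°C, were pooled, and were extracted in PBS with 0.5% NP-40 at 4°C, and the supernatant after 21,000xg for 90 min was quantified by TMTpro 16plex LC-MS/MS with channel sums equalised. Thermal stability relative to control samples, from duplicates, is given as log2 fold change.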
# [1] = compound: C[C@H](C1=CC=C(C=C1)C(=O)NC2=C3C=CNC3=NC=C2)N
# Outline: as §1
# duvelisib = compound: C[C@H](Nc1ncnc2nc[nH]c12)c1cc2cccc(Cl)c2c(=O)n1-c1ccccc1 [duvelisib]
# Outline: as §1
# gandotinib = compound: Cc1cc(Nc2cc(CN3CCOCC3)c3nc(C)c(Cc4ccc(Cl)cc4F)n3n2)n[nH]1 [gandotinib]
# Outline: as §1
# tozasertib = compound: Cc1cc(Nc2cc(N3CCN(C)CC3)nc(Sc3ccc(NC(=O)C4CC4)cc3)n2)n[nH]1 [tozasertib]
# Outline: as §1
# [2] = compound: Cc1cc(SCc2sc(-c3ccc(C(F)(F)F)cc3)nc2C)ccc1OCC(=O)O
# Outline: as §1
# doramapimod = compound: Cc1ccc(-n2nc(C(C)(C)C)cc2NC(=O)Nc2ccc(OCCN3CCOCC3)c3ccccc23)cc1 [doramapimod]
# Outline: as §1
# ispinesib = compound: Cc1ccc(C(=O)N(CCCN)[C@@H](c2nc3cc(Cl)ccc3c(=O)n2Cc2ccccc2)C(C)C)cc1 [ispinesib]
# Outline: as §1
# [3] = compound: Cc1cccc(CC(=O)N2CCc3c2ccc(-c2cn(C)c4ncnc(N)c24)c3F)n1
# Outline: as §1
# nilotinib = compound: Cc1cn(-c2cc(NC(=O)c3ccc(C)c(Nc4nccc(-c5cccnc5)n4)c3)cc(C(F)(F)F)c2)cn1 [nilotinib]
# Outline: as §1
# [4] = compound: Cc1nc(Nc2n[nH]c3c2CN(C(=O)N[C@H](CN(C)C)c2ccccc2)C3(C)C)c2sccc2n1
# Outline: as §1
# dasatinib = compound: Cc1nc(Nc2ncc(C(=O)Nc3c(C)cccc3Cl)s2)cc(N2CCN(CCO)CC2)n1 [dasatinib]
# Outline: as §1
# [5] = compound: Cc1ncc(-c2ccnc(Nc3ccc(S(C)(=O)=O)cc3)n2)n1C(C)C
# Outline: as §1
# [6] = compound: Cn1cc(-c2ccc3c(c2)CCN3C(=O)Cc2cccc(C(F)(F)F)c2)c2c(N)ncnc21
# Outline: as §1
# [7] = compound: Cn1cc(-c2ccc3nnc(C(F)(F)c4ccc5ncccc5c4)n3n2)cn1
# Outline: as §1
# [8] = compound: C[C@@H]1COCCN1C2=NC(=NC(=C2)C3(CC3)S(=O)(=O)C)C4=C5C=CNC5=CC=C4
# Outline: as §1
# bafetinib = compound: Cc1ccc(NC(=O)c2ccc(CN3CC[C@H](N(C)C)C3)c(C(F)(F)F)c2)cc1Nc1nccc(-c2cncnc2)n1 [bafetinib]
# Outline: as §1
# [9] = compound: CS(=O)(=O)c1ccc(-c2cnc(N)c(C(=O)Nc3ccccc3)n2)cc1
# Outline: as §1
# tipifarnib = compound: Cn1cncc1[C@@](N)(c1ccc(Cl)cc1)c1ccc2c(c1)c(-c1cccc(Cl)c1)cc(=O)n2C [tipifarnib]
# Outline: as §1
# mubritinib = compound: FC(F)(F)c1ccc(/C=C/c2nc(COc3ccc(CCCCn4ccnn4)cc3)co2)cc1 [mubritinib]
# Outline: as §1
# Chain of UniProt Q14194 (Q14194 whole entry, looked up): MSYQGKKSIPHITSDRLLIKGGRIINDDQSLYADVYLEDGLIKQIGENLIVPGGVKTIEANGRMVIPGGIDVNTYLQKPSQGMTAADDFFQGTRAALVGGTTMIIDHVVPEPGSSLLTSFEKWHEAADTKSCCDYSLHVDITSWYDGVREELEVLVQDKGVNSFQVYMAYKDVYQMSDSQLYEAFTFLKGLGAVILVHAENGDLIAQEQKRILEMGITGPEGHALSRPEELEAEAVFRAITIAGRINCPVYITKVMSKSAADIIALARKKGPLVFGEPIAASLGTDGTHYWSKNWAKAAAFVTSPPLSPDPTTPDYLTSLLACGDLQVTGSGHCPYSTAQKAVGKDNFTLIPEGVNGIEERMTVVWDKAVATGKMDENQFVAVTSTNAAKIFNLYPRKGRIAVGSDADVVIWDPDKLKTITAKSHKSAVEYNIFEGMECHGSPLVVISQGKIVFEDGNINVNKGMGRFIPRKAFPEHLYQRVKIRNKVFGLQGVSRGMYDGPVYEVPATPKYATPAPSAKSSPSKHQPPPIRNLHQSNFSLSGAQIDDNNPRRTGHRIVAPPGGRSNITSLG
# Chain of UniProt Q14677 (Q14677 whole entry, looked up): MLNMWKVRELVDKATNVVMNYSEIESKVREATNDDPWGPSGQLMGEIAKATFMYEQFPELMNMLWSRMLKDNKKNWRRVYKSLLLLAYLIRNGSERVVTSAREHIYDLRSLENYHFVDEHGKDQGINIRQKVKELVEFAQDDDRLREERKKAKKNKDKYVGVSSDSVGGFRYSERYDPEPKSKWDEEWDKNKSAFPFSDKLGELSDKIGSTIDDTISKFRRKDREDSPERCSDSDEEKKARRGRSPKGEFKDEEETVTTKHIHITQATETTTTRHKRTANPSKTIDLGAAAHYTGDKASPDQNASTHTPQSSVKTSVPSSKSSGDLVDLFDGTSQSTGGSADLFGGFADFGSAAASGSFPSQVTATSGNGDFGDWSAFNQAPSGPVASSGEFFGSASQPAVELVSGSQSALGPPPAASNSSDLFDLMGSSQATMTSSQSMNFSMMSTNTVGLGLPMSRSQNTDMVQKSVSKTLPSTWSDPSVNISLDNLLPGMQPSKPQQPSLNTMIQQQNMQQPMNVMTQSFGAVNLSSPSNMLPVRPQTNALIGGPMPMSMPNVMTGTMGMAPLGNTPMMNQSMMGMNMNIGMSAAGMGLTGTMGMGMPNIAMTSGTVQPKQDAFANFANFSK
# Chain of UniProt O75956 (O75956 whole entry, looked up): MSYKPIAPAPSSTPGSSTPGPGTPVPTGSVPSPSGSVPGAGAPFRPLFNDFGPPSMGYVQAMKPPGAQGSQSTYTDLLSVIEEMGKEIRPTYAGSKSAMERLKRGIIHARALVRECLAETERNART
# Chain of UniProt P55210 (P55210 whole entry, looked up): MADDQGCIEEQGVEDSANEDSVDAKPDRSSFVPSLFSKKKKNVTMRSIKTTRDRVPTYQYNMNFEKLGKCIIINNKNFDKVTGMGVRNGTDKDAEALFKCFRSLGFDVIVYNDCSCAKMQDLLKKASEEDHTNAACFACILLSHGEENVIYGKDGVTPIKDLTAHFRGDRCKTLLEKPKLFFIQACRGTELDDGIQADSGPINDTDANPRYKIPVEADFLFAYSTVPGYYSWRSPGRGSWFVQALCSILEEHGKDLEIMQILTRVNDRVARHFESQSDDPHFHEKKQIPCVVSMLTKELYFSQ
# Chain of UniProt P51911 (P51911 whole entry, looked up): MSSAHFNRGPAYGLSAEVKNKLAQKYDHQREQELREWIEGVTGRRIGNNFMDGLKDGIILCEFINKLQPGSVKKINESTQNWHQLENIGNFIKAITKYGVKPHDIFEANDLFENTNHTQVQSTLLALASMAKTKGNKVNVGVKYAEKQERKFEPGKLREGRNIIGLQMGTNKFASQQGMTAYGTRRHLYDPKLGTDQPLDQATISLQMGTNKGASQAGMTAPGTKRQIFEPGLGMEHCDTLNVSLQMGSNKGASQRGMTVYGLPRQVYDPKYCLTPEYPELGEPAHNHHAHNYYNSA
# Chain of UniProt Q92828 (Q92828 whole entry, looked up): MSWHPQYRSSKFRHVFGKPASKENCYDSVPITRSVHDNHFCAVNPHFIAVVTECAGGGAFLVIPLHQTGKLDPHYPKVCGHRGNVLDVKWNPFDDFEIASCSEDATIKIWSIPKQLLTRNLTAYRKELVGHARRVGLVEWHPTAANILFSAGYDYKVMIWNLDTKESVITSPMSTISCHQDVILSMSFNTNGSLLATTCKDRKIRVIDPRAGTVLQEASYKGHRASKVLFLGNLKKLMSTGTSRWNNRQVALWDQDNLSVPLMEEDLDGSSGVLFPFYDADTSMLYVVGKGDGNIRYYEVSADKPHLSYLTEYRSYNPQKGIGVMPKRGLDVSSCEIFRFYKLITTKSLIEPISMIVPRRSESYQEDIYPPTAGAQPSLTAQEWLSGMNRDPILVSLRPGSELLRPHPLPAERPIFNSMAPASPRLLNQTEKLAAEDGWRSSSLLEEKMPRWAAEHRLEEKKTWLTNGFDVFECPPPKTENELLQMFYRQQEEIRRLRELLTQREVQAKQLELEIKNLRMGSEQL
# Chain of UniProt P51795 (P51795 whole entry, looked up): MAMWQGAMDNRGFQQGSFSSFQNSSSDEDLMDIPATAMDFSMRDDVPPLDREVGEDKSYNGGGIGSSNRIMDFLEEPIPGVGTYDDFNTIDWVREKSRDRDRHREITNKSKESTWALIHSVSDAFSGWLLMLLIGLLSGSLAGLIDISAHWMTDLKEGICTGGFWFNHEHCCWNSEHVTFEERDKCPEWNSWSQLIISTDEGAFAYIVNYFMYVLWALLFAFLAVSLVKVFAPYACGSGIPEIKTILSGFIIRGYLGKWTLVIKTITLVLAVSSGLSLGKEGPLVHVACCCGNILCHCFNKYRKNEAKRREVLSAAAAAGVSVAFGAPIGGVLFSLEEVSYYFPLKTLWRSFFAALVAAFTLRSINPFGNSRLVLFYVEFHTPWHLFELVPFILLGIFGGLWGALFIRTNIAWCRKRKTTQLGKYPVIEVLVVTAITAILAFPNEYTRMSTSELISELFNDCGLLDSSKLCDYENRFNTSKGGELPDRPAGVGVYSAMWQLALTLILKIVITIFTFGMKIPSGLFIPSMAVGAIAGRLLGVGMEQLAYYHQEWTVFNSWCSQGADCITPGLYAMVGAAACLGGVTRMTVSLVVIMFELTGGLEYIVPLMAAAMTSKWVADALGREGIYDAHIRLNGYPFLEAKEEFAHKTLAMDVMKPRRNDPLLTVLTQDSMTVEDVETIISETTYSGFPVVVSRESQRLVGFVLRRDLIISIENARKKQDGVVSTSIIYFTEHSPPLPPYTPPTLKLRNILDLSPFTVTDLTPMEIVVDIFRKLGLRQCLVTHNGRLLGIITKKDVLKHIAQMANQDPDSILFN
# Chain of UniProt A8MTT3 (A8MTT3 whole entry, looked up): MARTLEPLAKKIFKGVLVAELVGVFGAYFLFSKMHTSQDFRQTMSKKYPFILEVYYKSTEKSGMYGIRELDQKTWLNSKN
# Chain of UniProt O75122 (O75122 whole entry, looked up): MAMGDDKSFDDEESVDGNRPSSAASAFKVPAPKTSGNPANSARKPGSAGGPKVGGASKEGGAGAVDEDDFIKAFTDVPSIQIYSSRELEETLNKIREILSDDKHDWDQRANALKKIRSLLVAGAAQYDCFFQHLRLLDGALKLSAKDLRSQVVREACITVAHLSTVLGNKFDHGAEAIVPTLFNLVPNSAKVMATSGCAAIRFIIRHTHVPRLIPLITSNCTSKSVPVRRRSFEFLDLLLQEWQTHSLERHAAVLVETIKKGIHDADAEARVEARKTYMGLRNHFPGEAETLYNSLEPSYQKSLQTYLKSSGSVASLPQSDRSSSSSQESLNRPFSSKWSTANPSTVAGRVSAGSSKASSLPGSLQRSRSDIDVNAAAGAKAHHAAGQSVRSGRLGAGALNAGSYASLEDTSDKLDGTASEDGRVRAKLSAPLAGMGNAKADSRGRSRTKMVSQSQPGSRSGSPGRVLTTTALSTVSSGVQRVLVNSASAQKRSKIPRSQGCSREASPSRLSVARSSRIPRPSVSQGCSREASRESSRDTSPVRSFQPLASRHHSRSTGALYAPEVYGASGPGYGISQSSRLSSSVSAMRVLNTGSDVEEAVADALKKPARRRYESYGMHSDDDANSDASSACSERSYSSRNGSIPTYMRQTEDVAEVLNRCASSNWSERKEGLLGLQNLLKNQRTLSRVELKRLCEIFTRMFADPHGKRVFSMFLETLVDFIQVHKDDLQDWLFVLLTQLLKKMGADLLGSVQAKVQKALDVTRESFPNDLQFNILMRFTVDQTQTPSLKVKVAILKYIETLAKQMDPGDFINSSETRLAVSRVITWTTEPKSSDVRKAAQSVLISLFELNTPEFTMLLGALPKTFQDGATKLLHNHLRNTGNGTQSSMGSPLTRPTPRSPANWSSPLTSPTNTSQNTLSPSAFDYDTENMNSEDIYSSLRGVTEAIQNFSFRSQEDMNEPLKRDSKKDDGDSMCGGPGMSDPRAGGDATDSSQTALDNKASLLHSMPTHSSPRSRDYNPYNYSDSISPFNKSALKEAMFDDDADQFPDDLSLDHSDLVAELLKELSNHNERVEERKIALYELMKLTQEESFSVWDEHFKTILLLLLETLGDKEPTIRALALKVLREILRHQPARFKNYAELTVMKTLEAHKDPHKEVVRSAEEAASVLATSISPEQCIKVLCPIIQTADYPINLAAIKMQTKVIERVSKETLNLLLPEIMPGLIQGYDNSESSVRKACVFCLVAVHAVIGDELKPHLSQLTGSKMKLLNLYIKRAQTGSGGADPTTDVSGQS
# Chain of UniProt Q96F85 (Q96F85 whole entry, looked up): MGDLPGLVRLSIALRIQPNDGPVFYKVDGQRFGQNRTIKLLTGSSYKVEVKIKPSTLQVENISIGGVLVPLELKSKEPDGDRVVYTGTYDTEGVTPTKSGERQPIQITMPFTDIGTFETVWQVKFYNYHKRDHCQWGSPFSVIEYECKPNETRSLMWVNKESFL
Target,log2 fold change (crizotinib),log2 fold change [1],log2 fold change (duvelisib),log2 fold change (gandotinib),log2 fold change (tozasertib),log2 fold change [2],log2 fold change (doramapimod),log2 fold change (ispinesib),log2 fold change [3],log2 fold change (nilotinib),log2 fold change [4],log2 fold change (dasatinib),log2 fold change [5],log2 fold change [6],log2 fold change [7],log2 fold change [8],log2 fold change (bafetinib),log2 fold change [9],log2 fold change (tipifarnib),log2 fold change (mubritinib)
CLCN5 isoform 2 (UniProt P51795),-0.321,-0.123,0.188,-0.083,0.122,-0.049,-0.03,-0.419 (active),0.048,-0.176,0.014,-0.177,-0.063,0.041,-0.061,,,,,
CA1 (UniProt E5RIF9),,,0.055,,-0.153,-0.613,,,,,,-0.098,,,,-0.134,-0.042,,,
CORO2A (UniProt Q92828),,0.101,0.061,0.061,-0.028,0.023,,-0.046,0.015,-0.047,-0.052,-0.066,-0.049,-0.017,-0.255,,0.021,-0.085,-0.005,0.048
CASP7 isoform 3 (UniProt P55210),,,-0.024,-0.155,,-0.271,,,-0.401,0.145,-0.001,-0.239,-0.102,,,0.3,-1.01 (active),,,
CNRIP1 (UniProt Q96F85),,,,,,,,-0.147,,-0.066,-0.071,,0.056,,0.038,0.209,,,-0.075,-0.148
CDK2AP2 (UniProt O75956),0.213,-0.015,,,,,-0.014,-0.011,,0.04,0.028,,-0.063,-0.022,-0.039,0.173,0,,,0.028
CRMP1 isoform 2 (UniProt Q14194),,0.08,0.208,-0.132,-0.602,-0.003,,,-0.035,-0.012,0.221,-0.074,-0.138,0.182,,,-0.024,0.024,,
CS (UniProt F8VU34),,,,,,,,,,,,,,,,,0.044,,,
CNN1 (UniProt P51911),,-0.121,,-0.673 (active),-0.151,,,,0.22,0.008,0,,0.031,0.04,,0.045,,-0.052,0.049,0.009
CCNL1 (UniProt Q9UK58),,,,,,,,,,,,,,,,,,,,0.122
CCDC82 (UniProt Q8N4S0),0.148,0.015,-0.223,,-0.106,-0.119,-0.165,-0.026,,0.018,-0.017,0.015,-0.043,-0.132,-0.021,-0.174,-0.091,,0.01,0.087
CEBPZOS (UniProt A8MTT3),0.26 (active),,0.055,-0.189,-0.031,-0.013,0.066,0.016,0.014,0.039,0.021,0.009,-0.027,,0.033,,0.066,,-0.044,0.121
CLASP2 (UniProt O75122),-0.21,0.155,,,,,0.132,-0.007,,0.014,-0.278,,-0.231,-0.155,-0.344,,-0.098,,0.045,0.027
CLINT1 (UniProt Q14677),0.166,0.005,-0.08,,0.074,-0.155,0.154,,,0.065,-0.048,0.142,-0.151,0.047,,,-0.053,,,-0.007
